INHIBITION data for 55 compounds are collected here from ChEMBL document CHEMBL4513216, “Probing the Open Global Health Chemical Diversity Library for Multistage-Active Starting Points for Next-Generation Antimalarials” (ACS Infect Dis, 2020).

In all, about 65,000 compounds went through this assay and about 2,100 (3.2%) showed an effect of 50% or more. The median lay at about -52%. Many of the other results were omitted from the sample, so strong results are more common in it than they were.

For this assay, the system named is Plasmodium falciparum. In words: Screen against P. falciparum Asexual Blood Stage (ABS), at 5uM. The class given is functional, Dd2. Conditions: tested at 5 uM.
For the compound `CCNC(=O)C1CCCN(C(=O)Nc2ccc3c(c2)CCCN3C)C1` (stereo not given), the INHIBITION is on record as 13.1%.

Turning to `Cc1cc2n(n1)CCN(c1nc(N(C)C)nc3c1CCNC3)C2`, the INHIBITION is 57.8%.

Take `CN(Cc1cccnc1)C1CC2(CCN(Cc3ccccn3)CC2)C1`: the INHIBITION is 10.3%.

Turning to `CCc1cccc(N2CCC(NC(=O)c3ccco3)CC2)c1`, the INHIBITION amounted to 60.4%.

As to `CCSc1ncc(-c2cc(C3CC3)nc(N)c2C#N)cn1`, the INHIBITION was 4.79%.

Consider `O=C(NC[C@H]1OC[C@@H](N(CC2CC2)CC2CC2)[C@@H]1O)Nc1ccccc1`, for which the INHIBITION is 64.8%.

As for `CC(NC(=O)NC1CCN(Cc2ccncc2)CC1)c1cccc(F)c1` (stereo not given), the INHIBITION was -98.2%.

For the compound `COC(=O)c1ccccc1C(=O)N(CCN(C)C)Cc1sccc1C`, the INHIBITION is recorded as 18.3%.

As for `CN(Cc1ccccc1CNC(=O)C1CNC(=O)N1)C1CCCCC1` (stereo not given), the INHIBITION was -35%.

Consider `COc1cc(C)ccc1OCC(=O)Nc1ccnc(OCCN(C)C)c1`, for which the INHIBITION is recorded as -18.6%.

As to `OC1(CN2CCCC2)CCCN(Cc2ccc(F)cc2Cl)C1` (stereo not given), the INHIBITION is 58.3%.

In the case of `O=C(N[C@H]1CN(c2nc(CO)cs2)C[C@@H]1C1CC1)C1CCCCC1`, the INHIBITION is on record as -26.4%.

With `O=C1CNc2ncnc(N3CCN(c4ccccc4F)CC3)c2N1`, the INHIBITION was -21.3%.

`CC(C)N1CCC2(CC1)CC(CC(N)=O)c1ccc(F)cc12` (stereo not given): the INHIBITION is given as -12.3%.

As to `COC[C@]1(O)CCN(C2CCN(c3ccc(OC)cc3)CC2)CC1(C)C`, the INHIBITION stood at -57.6%.

Take `O=C(O)CCCC(=O)Nc1cnn(COc2ccc(F)cc2Cl)c1`: the INHIBITION is given as -39.2%.

On to `CN(Cc1cnn(C)c1)C1CCCN(Cc2noc(C3CC3)n2)C1` (stereo not given), for which the INHIBITION was -39.7%.

In the case of `Cn1nccc1CNC(=O)Nc1cc(C(F)(F)F)c[nH]c1=O`, the INHIBITION turned out to be -32.9%.

With `Cc1cc(C(=O)NC2CCCc3c2cnn3-c2cccc(C)c2C)[nH]n1` (stereo not given), the INHIBITION is reported as -1.74%.

With `Cc1ccc(-c2cc(C(=O)NCCCc3csc(N)n3)[nH]n2)o1`, the INHIBITION is listed as 22%.

Regarding `Fc1cccc(-n2ccc(CN3CCCC3Cn3cccn3)n2)c1` (stereo not given), the INHIBITION is given as 4.96%.

`Cc1nn(-c2ccccc2)c(C)c1-c1ccnc(N2CCC(O)CC2)n1`: the INHIBITION was -309%.

Regarding `CN(C)C1CC2(CCN(C(=O)NC3CC3)CC2)c2ccccc21` (stereo not given), the INHIBITION was -42.2%.

Take `CCc1ccc2nc(C)cc(C(=O)NC[C@@H]3CCNC[C@H]3O)c2c1`: the INHIBITION is listed as -49.3%.

`Cc1ccc(C(CNCC2CC2)N2CCOCC2)s1` (stereo not given): the INHIBITION was 26.8%.

As to `CC(NCC(=O)NCC(=O)Nc1ccc(F)cc1)c1cccs1` (stereo not given), the INHIBITION was -69.5%.

Take `CCC1(CNCc2ncc[nH]2)CCCC1`: the INHIBITION is listed as 67%.

On to `COc1ccc(F)cc1S(=O)(=O)NCC(c1cccn1C)N(C)C` (stereo not given), for which the INHIBITION was -7.7%.

Regarding `NC(=O)C1CCN(C(=O)NC2CCN(CC3CCCC3)C2)CC1` (stereo not given), the INHIBITION was -53.5%.

In the case of `CCN1CC2(CNCCN(C(=O)Nc3ccccc3)C2)CC1=O` (stereo not given), the INHIBITION is given as 53.7%.

For `CCc1noc(C(C)N(C)CC(=O)Nc2ccc(Cl)c(C(F)(F)F)c2)n1` (stereo not given), the INHIBITION is reported as -75.8%.

Take `CN1CCCC1CCn1ccnc1-c1ccc2ccccc2n1` (stereo not given): the INHIBITION was 56.5%.

For the compound `Oc1coc2cc(OC[C@@H]3CCCN4CCCC[C@H]34)ccc12`, the INHIBITION was -8.29%.

As to `O=C(Nc1cnn(Cc2ccc(F)cc2Cl)c1)C1CC1`, the INHIBITION is on record as -0.313%.

As for `CC(Cn1ccnc1)NC(=O)C1(c2ccc(F)cc2)CC1` (stereo not given), the INHIBITION is given as -96.5%.

Consider `CCCS(=O)(=O)CCSc1cccc(C#N)c1`, for which the INHIBITION is given as -113%.

`O=C(CN1CCC(C(=O)c2cc(F)ccc2F)CC1)NC1CCCC1`: the INHIBITION is -63.8%.

With `CCCc1nc(N2CCCCCC2)c2c(n1)c(C)nn2CC`, the INHIBITION is 22.2%.

Take `COc1cc(CNC(C)c2cccc(Cl)c2)cc(OC)c1OC` (stereo not given): the INHIBITION is on record as 63.5%.

Consider `CS(=O)(=O)NC[C@]12COC[C@H]1CN(C(=O)C1CC(F)(F)C1)C2`, for which the INHIBITION is listed as -80.1%.

Consider `Cc1[nH]c2ccc(C#N)cc2c1CCNc1ncnc2c1CCNCC2`, for which the INHIBITION is given as -19.3%.

With `Cc1cccc(C)c1OC1CCN(Cc2ccn(C)c(=O)c2)CC1`, the INHIBITION is recorded as -30.1%.

Consider `O=C(NCc1ccccc1Cl)c1[nH]nc2c1CS(=O)(=O)CC2`, for which the INHIBITION is given as -148%.

Take `CSc1ccc(C(CNC(=O)C2CC2)N2CCc3sccc3C2)cc1` (stereo not given): the INHIBITION is listed as 20.6%.

For `CCCc1cncnc1N1CCC2(CCC(=O)N(C3CCCC3)C2)CC1`, the INHIBITION came to 29.3%.

For the compound `O=C(c1cc(-n2cccn2)ccc1Cl)N1CCCC(N2CCCC2)C1` (stereo not given), the INHIBITION was 65.8%.

On to `Cc1ccc2cccc(S(=O)(=O)N(C)CC3CCN(C)C3)c2n1` (stereo not given), for which the INHIBITION was 37.8%.

As for `Cc1noc(CNC(=O)C2CSCCC(=O)N2)n1` (stereo not given), the INHIBITION is -164%.

Turning to `Fc1ccc(OCCNC2CCN(Cc3ccccn3)CC2)c(F)c1`, the INHIBITION stood at 69.8%.

In the case of `c1ccc(Oc2ccc(CNCC3CNc4ccnn4C3)cn2)cc1` (stereo not given), the INHIBITION is -12.8%.

For the compound `Cc1cc(C)c(Cn2cncn2)cc1CN1CC[C@@H]2CC[C@H](C1)N2`, the INHIBITION is on record as 13.3%.

For the compound `Cc1n[nH]c(C2CN(C(=O)c3ccco3)CCO2)n1` (stereo not given), the INHIBITION was -132%.

Consider `CN1CCCN(c2nccc(-c3cncnc3C3CCCCC3)n2)CC1`, for which the INHIBITION stood at 61.6%.

For `CCn1cnnc1CNC(=O)c1cc(Cl)ccc1F`, the INHIBITION is given as -20.1%.

With `COc1ccc(C(=O)N2Cc3cc(C)ccc3OCC2CN(C)C)cc1` (stereo not given), the INHIBITION is on record as 17.9%.
